From PubChem BioAssay
Calls of active or inactive are those of the source.

How the values were obtained:
[1] = test system: Plasmodium falciparum Sir2 (PF13_0152, Sir2A); assay: pfSir2 binders on small-molecule microarrays, primary screen, biochemical, small-molecule microarray, 635 nm fluorescence (AID 1098); settings: small-molecule microarray binding, fluorescence 635 nm; higher = more signal;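 also: score merges spot fluorescence intensity with its signal-to-noise ratio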
[2] = small-molecule microarray binders of probe aDKK1, primary screen, biochemical, biotinylated probe, 635/667 nm fluorescence (AID 1099); settings: higher = more signal;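 also: score merges 667nm spot fluorescence with signal to noise across triplicate slides; reference of the scale not given here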
[3] = small-molecule microarray binders of probe aCHRDL2, primary screen, biochemical, biotinylated probe, 635/667 nm fluorescence (AID 1100); settings: higher = more signal
[4] = splicing luciferase reporter signal modulators, primary screen, spliceosome inhibition project, cell-based, HEK293, splice +/- reporter (AID 1101); settings: luminescence, 24 h, higher = more signal, called active from +8 up or from −8 down;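 also: HEK293 cells carrying a splicing-competent luciferase reporter gene; test concentration not given here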
[5] = target: Fibroblast growth factor 10 (Homo sapiens) (UniProt O15520); assay: FGF10 binders on small-molecule microarrays, primary screen, biochemical, small-molecule microarray, 635 nm fluorescence (AID 1102); settings: FGF10 binding, fluorescence 635 nm, higher = more signal
[6] = test system: glycogen synthase kinase-3 (GSK3A per assay name; protocol says GSK3B); assay: GSK3 binders on small-molecule microarrays, primary screen, biochemical, small-molecule microarray, 635 nm fluorescence, GSK3A (AID 1103); settings: small-molecule microarray binding, fluorescence 635 nm; higher = more signal; also: the record names both GSK3A and GSK3B
[7] = target: Epidermal growth factor receptor (Homo sapiens) (UniProt P00533); assay: EGFR binders on small-molecule microarrays, primary screen, biochemical, small-molecule microarray, 635 nm fluorescence (AID 1104); settings: EGFR binding, higher = more signal;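 also: score merges 667 nm emission intensity with spot signal to noise over triplicate slides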
[8] = target: Follistatin-related protein 3 (Homo sapiens) (UniProt O95633); assay: FSTL3 binders on small-molecule microarrays, primary screen, biochemical, small-molecule microarray, 635 nm fluorescence (AID 1105); settings: FSTL3 binding, higher = more signal;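 also: score merges emission near 667 nm and signal to noise per printed spot across three slides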
[9] = target: Dickkopf-related protein 1 (Homo sapiens) (UniProt O94907); assay: DKK1 binders on small-molecule microarrays, primary screen, biochemical, small-molecule microarray, 635 nm fluorescence scan (AID 1106); settings: DKK1 binding, higher = more signal;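 also: score merges emission near 667 nm with signal to noise over three replicate slides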
[10] = test system: Inhibin beta A chain (activin A); assay: INHBA (activin A) binders on microarrays, primary screen, biochemical, small-molecule microarray, 635 nm fluorescence scan (AID 1107); settings: small-molecule microarray binding, higher = more signal;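 also: mouse activin A protein probed at 4.33 µg/mL on printed slides; score merges bound-protein fluorescence near 667 nm with spot signal-to-noise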

Chain of Follistatin-related protein 3 (Homo sapiens) (O95633 whole entry, looked up): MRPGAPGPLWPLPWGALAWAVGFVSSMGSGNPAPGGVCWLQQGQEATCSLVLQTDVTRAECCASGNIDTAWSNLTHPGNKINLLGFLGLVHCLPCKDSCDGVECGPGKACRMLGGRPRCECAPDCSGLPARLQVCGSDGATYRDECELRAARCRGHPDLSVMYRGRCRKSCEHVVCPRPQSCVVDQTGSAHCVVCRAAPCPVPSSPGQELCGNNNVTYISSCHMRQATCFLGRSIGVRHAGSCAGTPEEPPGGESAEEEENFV
Chain of Fibroblast growth factor 10 (Homo sapiens) (O15520 whole entry, looked up): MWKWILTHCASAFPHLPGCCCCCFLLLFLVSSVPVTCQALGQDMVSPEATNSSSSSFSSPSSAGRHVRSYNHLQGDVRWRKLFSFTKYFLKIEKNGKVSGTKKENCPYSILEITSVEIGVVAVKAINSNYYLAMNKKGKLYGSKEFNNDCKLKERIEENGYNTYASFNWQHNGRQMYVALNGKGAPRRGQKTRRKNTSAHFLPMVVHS
Chain of Dickkopf-related protein 1 (Homo sapiens) (O94907 whole entry, looked up): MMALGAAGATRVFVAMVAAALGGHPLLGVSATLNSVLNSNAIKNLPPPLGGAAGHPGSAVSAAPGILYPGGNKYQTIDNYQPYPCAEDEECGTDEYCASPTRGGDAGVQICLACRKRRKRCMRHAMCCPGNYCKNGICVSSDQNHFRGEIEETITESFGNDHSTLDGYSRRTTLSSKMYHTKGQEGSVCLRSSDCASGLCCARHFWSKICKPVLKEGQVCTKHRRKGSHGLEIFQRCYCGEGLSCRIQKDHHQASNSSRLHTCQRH
Chain of Epidermal growth factor receptor (Homo sapiens) (P00533 whole entry, looked up): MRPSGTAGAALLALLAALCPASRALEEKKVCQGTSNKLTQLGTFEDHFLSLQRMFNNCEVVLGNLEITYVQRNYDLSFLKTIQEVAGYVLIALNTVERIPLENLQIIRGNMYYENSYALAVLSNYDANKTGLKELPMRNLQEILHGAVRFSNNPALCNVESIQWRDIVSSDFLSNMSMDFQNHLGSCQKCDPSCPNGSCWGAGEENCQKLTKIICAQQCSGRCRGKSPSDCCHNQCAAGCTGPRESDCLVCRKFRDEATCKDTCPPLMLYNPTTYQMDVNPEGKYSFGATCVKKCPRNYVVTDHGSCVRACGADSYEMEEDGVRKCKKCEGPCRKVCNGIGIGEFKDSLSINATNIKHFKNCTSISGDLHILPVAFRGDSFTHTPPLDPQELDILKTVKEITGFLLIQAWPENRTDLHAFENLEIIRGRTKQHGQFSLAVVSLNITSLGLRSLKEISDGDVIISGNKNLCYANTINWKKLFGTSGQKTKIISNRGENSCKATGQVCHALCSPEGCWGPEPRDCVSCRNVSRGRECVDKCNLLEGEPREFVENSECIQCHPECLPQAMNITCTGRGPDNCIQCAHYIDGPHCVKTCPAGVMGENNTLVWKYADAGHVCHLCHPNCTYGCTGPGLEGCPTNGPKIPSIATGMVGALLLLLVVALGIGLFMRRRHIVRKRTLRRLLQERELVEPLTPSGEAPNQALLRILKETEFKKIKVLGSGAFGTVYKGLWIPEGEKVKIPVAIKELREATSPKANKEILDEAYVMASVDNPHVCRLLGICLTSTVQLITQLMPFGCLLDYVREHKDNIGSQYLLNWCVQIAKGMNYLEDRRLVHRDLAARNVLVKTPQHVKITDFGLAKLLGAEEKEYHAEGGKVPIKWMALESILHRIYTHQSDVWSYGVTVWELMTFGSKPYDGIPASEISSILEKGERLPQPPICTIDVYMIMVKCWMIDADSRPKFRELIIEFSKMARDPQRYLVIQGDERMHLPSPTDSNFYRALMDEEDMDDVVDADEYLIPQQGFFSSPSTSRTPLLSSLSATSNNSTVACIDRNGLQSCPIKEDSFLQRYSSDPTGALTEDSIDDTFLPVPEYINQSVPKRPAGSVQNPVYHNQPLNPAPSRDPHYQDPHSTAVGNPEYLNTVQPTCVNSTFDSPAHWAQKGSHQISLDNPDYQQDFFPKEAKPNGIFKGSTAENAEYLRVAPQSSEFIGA

| Compound | composite z-score [1] | composite z-score [2] | composite z-score [3] | z-score [4] | composite z-score [5] | composite z-score [6] | composite z-score [7] | composite z-score [8] | composite z-score [9] | composite z-score [10] |
| --- | --- | --- | --- | --- | --- | --- | --- | --- | --- | --- |
| COc1ccc(COC(=O)NN=C2C[C@@H](O)[C@@H](O)[C@@H]3[C@@H]4C(=O)N(Cc5ccccc5)C(=O)[C@@H]4CC[C@@H]23)cc1 | 0.0233 | -0.12 | -0.249 | -0.221 (inactive) | 0.193 | 0.256 | 0.375 | 0.253 | 0.227 | -0.0039 |
| CC(C)[C@@H](OCc1ccccc1)[C@H](C)C=NOC[C@@H](O)[C@H]1O[C@@H]2OC(C)(C)O[C@@H]2[C@H]1O | 0.635 | -0.0784 | -0.609 | -0.262 (inactive) | 0.355 | 0.151 | 0.677 | 0.628 | 0.254 | -0.519 |
| COc1ccc(COC(=O)NN=C2C[C@@H](O)[C@@H](O)[C@@H]3[C@@H]4C(=O)N(Cc5ccc6c(c5)OCO6)C(=O)[C@@H]4CC[C@H]23)cc1 | -0.218 | 1.16 | 1.41 | 0.491 (inactive) | -0.67 | -0.104 | -0.953 | -0.152 | -1.03 | 0.991 |
| C[C@]12CCC3c4ccc(OCC5CO5)cc4CCC3C1CC[C@@H]2O (stereo not given in full) | 0.728 | 0.527 | 0.596 | 0.147 (inactive) | 0.457 | -0.309 | 0.182 | 0.239 | 0.0294 | 0.944 |
| COC(=O)CC=C[C@@H](C)[C@@H](C=NOC(C)CN1CCCCc2nc(C)c(C)cc21)NS(=O)(=O)c1ccc(C)cc1 (stereo not given in full) | 0.361 | -0.0704 | 0.0097 | -0.182 (inactive) | -0.129 | 0.165 | 1 | 0.437 | 0.846 | 1.15 |
| O=C(NN=C1C[C@@H](O)[C@@H](O)[C@@H]2[C@@H]3C(=O)N(c4ccc(F)cc4F)C(=O)[C@@H]3CC[C@H]12)OCc1ccccc1 | 0.705 | 0.052 | 0.793 | 0.267 (inactive) | 0.379 | 0.131 | -0.0295 | 0.385 | -0.118 | 0.0132 |
| CCOC(=O)[C@H](Cc1ccccc1)NC(=O)CCC1CC(OC(=O)NCc2ccc3c(c2)OCO3)CC2(CCCC(COC(=O)NCCCN3CCCC3=O)O2)O1 (stereo not given in full) | 0.465 | -0.505 | -0.431 | -0.199 (inactive) | 0.573 | 0.852 | 0.494 | 0.645 | 0.543 | 0.312 |
| C[C@@H](c1ccccc1)N1C(=O)[C@H]2[C@H]3[C@H](O)[C@H](O)CC(=NNC(=O)OCc4ccccc4)[C@@H]3CC[C@H]2C1=O | 0.404 | -0.657 | -1.57 | 0.574 (inactive) | -0.0948 | 1.25 | 0.845 | 1.5 | 1.94 | 1.56 |
| CCOC(=O)CCN1C(=O)[C@H]2[C@H]3[C@H](O)[C@H](O)CC(=NNC(=O)OCc4ccc(OC)cc4)[C@H]3CC[C@H]2C1=O | 0.14 | 0.127 | 0.0124 | -0.352 (inactive) | -0.186 | 0.071 | 0.459 | 0.449 | 0.132 | 0.747 |
| CCOC(=O)CCN1C(=O)[C@H]2[C@H]3[C@H](O)[C@H](O)CC(=NO[C@@H]4O[C@H](CO)[C@@H](O)[C@H](O)[C@H]4O)[C@H]3CC[C@H]2C1=O | 0.29 | 0.198 | -0.141 | -0.265 (inactive) | 0.655 | 0.822 | 0.563 | 0.231 | 0.315 | 0.401 |
| O=C1[C@H]2[C@H]3[C@H](O)[C@H](O)CC(=NO[C@@H]4O[C@H](CO)[C@@H](O)[C@H](O)[C@H]4O)[C@@H]3CC[C@H]2C(=O)N1C1CCCCC1 | 0.203 | -0.275 | -0.458 | -0.155 (inactive) | 0.57 | 0.607 | 0.46 | 0.542 | 0.353 | -0.224 |
| COC(=O)CC=C[C@@H](C)[C@@H](C=NOC[C@@H](O)COCc1ccco1)NS(=O)(=O)c1ccc(C)cc1 | 0.406 | -0.87 | -1.13 | 0.46 (inactive) | -0.168 | -0.268 | 0.497 | 0.914 | 0.864 | 1.65 |
| COC(=O)[C@@H]1CC[C@H](C)[C@@H](c2ccc(C)cc2)N1C(=O)c1ccc(C=NO[C@@H](C)c2cc(-c3c(C)cc(C)cc3C)no2)cc1 | 0.321 | -0.12 | -0.144 | -1.04 (inactive) | 0.418 | 0.738 | 0.51 | 0.242 | 0.675 | 0.598 |
| CC(CCC(=O)OC[C@H]1O[C@H](C#Cc2ccccc2)C=C[C@@H]1Oc1ccc(C)cc1)=NO[C@H](C)c1cn([C@@H]2COC[C@H]2O)nn1 | 0.261 | -0.2 | -0.383 | -1.45 (inactive) | 0.162 | -0.267 | 0.238 | 0.22 | 0.285 | 0.203 |
| COc1ccc(O[C@H]2C=C[C@@H](c3ccccc3)O[C@@H]2COC(=O)CCC(C)=NOC[C@@H](O)COCc2ccco2)cc1 | -1.47 | -0.866 | 0.0183 | -0.909 (inactive) | -2.67 | -1.95 | -2.8 | -2.9 | -1.99 | -0.0879 |
| CC(=O)OC[C@H]1O[C@H](CC=NOC[C@@H](O)COCc2ccco2)C=C[C@@H]1OC(C)=O | 0.717 | -0.233 | -1.06 | -0.0391 (inactive) | 0.397 | 1.24 | 1.58 | 1.37 | 1.74 | 1.14 |
